# Source: PubChem
# Only some compounds are listed: those with a hit (about 4.3% of all), similar ones and a draw of the others.
# ADAM17 inh = ADAM17 inhibitors, primary screen, biochemical, QFRET; AID 720648, 2013; Disintegrin and metalloproteinase domain-containing protein 17 (Homo sapiens), P78536; recombinant ADAM17, EDANS/DABCYL FRET peptide cleavage; inhibition, % at 6.95 µM; hit rate 0.83% among 370,000;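 active means inhibition above the mean of compounds lying between control limits plus 3 SD, set per campaign, cut at about 8.5% in these data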
# NR3A LBD binder = binders of NR3A ligand-binding domain, primary screen, biophysical, differential scanning fluorimetry, uHTS; NR3A LBD differential scanning fluorimetry, Tm shift; 0% = protein alone, 100% = glycine-bound protein; hit rate 2.5% among 340,000; Tm shift relative to glycine control, % at 25 µM; AID 1259313, 2017; Glutamate receptor ionotropic, NMDA 3A (GRIN3A) ligand-binding domain;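 active means melting temperature shift of at least 10% of the positive control shift, at one fixed dose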
# HGIII-sPLA2 inh = human group III sPLA2 inhibitors, primary screen, biochemical, QFRET, BODIPY PC-A2 liposome substrate; Group 3 secretory phospholipase A2 (Homo sapiens), Q9NZ20; QFRET BODIPY PC-A2 liposome hydrolysis, fluorescence; inhibition, % at 12.2 µM; hit rate 0.56% among 370,000;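 active means inhibition above mean plus 3 SD of compounds lying within the high and low control bounds, cut at about 19% in these data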
# FAS-TE inh = FAS thioesterase domain inhibitors, primary screen, biochemical, fluorescence intensity, uHTS; Fatty acid synthase (Homo sapiens), P49327; recombinant FAS-TE, OMFH fluorogenic substrate, fluorescence endpoint; inhibition, % at 15 µM; hit rate 0.67% among 360,000; AID 602261, 2012;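 active means compounds whose normalised, plate-corrected inhibition of enzyme fluorescence in the single-dose primary screen is 50% or more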
# ADAM10 inh = human ADAM10 inhibitors, primary screen, biochemical, QFRET, HTS. inhibition, % at 7 µM. AID 720582, 2013. recombinant ADAM10, EDANS/DABCYL FRET peptide cleavage, 3 h. hit rate 0.62% among 370,000;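 active means inhibition above a per-campaign cutoff equal to the mean of compounds falling between control-based bounds plus 3 SD, cut at about 20% in these data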
# Target sequence (O14672 214-748 limits assumed): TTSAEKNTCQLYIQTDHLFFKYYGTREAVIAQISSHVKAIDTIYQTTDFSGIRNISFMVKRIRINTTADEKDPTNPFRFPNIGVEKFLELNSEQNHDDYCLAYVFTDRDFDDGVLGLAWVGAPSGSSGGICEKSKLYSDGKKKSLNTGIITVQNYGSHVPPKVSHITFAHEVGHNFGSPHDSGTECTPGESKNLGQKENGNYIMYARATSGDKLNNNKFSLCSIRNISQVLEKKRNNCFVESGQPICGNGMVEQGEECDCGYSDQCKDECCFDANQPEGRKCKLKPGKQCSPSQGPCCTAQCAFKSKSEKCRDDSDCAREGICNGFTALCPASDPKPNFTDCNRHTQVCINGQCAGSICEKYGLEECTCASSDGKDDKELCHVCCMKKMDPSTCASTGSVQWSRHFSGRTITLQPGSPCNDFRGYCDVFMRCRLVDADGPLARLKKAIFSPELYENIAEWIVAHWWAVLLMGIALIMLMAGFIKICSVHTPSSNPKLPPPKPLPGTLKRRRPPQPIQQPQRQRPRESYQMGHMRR
# A number is an active result; 0 = inactive; - = not tested or not shown.
SMILES,ADAM17 inh,NR3A LBD binder,HGIII-sPLA2 inh,FAS-TE inh,ADAM10 inh
COc1cc(C=c2c3ccccc3n3c2cc(-c2ccccc2)[n+]3C)cc(OC)c1OC,0,0,0,0,0
Cc1cccc2sc(N(CCN(C)C)C(=O)c3cc(Cl)sc3Cl)nc12,0,10.7,0,0,0
Cc1cc(C)cc(NC(=O)N2CCC(c3nc4ccc(Cl)cc4[nH]3)CC2)c1,0,-,0,-,0
CCCCCC(=O)N=Nc1c(O)[nH]c2ccc([N+](=O)[O-])cc12,0,30,0,0,0
C/C(=N\NC(=O)c1ccc(F)cc1)c1ccccn1,0,12,0,0,0
CCN(CC)S(=O)(=O)c1ccc2oc(C(=O)NCCN3CCOCC3)c(C)c2c1,0,58,0,0,0
CC(C)(C)c1ccc2c(c1)C(=O)c1ccccc1C2=O,0,24.4,0,0,0
O=C(Nc1nc2ccccc2[nH]1)c1ccc(F)cc1,0,0,0,0,0
O[C@H](COc1cccc(C(F)(F)F)c1)CN1CCC(C(O)(c2ccccc2)c2ccccc2)CC1,0,-,0,-,0
COc1cc(Nc2ccccn2)cc(C(=O)Nc2cccc(C(F)(F)F)c2)c1,0,20.7,0,0,0
Cc1ccc(C(=O)Nc2ccc(C)c(S(=O)(=O)Nc3ccccc3Cl)c2)s1,0,11,0,0,0
CCC[C@H]1[C@@H](OC(=O)N2CCOCC2)CC[C@@]23CCCN2C(=O)CCC[C@@H]13,0,-,0,-,0
CCOC(=O)/C(C#N)=C/c1ccc(OC(=O)c2ccco2)c(OCC)c1,0,10,0,0,0
S=C(NCc1ccc2c(c1)OCO2)Nc1ccc(-c2nc3ccccc3[nH]2)cc1,0,26,0,0,0
COc1ccc(C#Cc2ccc3c(=O)c4ccccc4n(C)c3c2)cc1,-,0,-,-,-
O=C(C1=NN(c2ccccc2)C2C(=O)N(c3cccc(Cl)c3)C(=O)C12)c1ccccc1 (configuration not stated),0,0,0,64,0
O=C(NCCS(=O)(=O)N1CCN(c2ccc(F)cc2)CC1)c1ccco1,0,22,0,0,0
CCN(C(=O)CSc1nnc(-c2cccnc2)n1Cc1ccco1)c1ccccc1,0,-,0,-,0
CCOC(=O)c1nnc(-c2ccccc2)nc1Oc1ccc(Cl)cc1,0,10.8,0,0,0
CC(C)[C@H](NC(=O)c1ccc(Cl)cc1Cl)C(=O)N1CCC[C@H]1C(=O)NCc1ccccc1,0,-,0,-,0
COc1cc(NC(=O)Nc2ccc(Cl)c(Cl)c2)c(C(=O)O)cc1OC,0,0,0,0,0
CCCCN1CCN(C(=O)C2CCN(S(=O)(=O)c3ccc4[nH]c(=O)oc4c3)CC2)CC1,0,-,0,-,0
CC[C@H](CCCc1ccc(OC)cc1)CCC(=O)N1CCOCC1,0,-,0,-,0
CCCN(C(=O)CCc1cn(CCC)c2ccccc12)c1ccc(Oc2cccnc2)cc1,0,-,0,-,0
CC[C@H](CCCCCC#N)CCC(=O)N(c1ccccc1)c1ccccc1,0,-,0,-,0
SMILES,ADAM17 inh,NR3A LBD binder,HGIII-sPLA2 inh,FAS-TE inh,ADAM10 inh
COC(=O)[C@]12C[C@H](CC(=O)NCCCCc3ccccc3)C(=O)N(Cc3ccc4c(c3)OCO4)C1=C[C@H](COCc1ccccc1)O[C@@H]2C,0,-,0,-,0
O=C1[C@@H](C2CC2)[C@@H]2c3ccccc3C=NN2[C@@H]2c3ccccc3C=NN12,0,-,0,-,0
Cc1[nH]c2ccccc2c1/C=N/NC(=O)c1cccc(S(=O)(=O)Nc2ccccc2Cl)c1,0,24,0,0,0
Cc1cc(C(=O)NCc2cccs2)ccc1[N+](=O)[O-],0,0,0,0,0
CC(C)N1CCCCC(NC(=O)c2cccs2)C1=O (configuration not stated),0,-,0,-,0
O=C(Nc1cc(S(=O)(=O)N2CCCCC2)ccc1O)c1ccccc1NS(=O)(=O)c1ccc(F)cc1,0,21,0,0,0
CCOC(=O)Cn1cc(CN2C(C(=O)OC)CN(Cc3ccc(C)cc3)CCS2(=O)=O)nn1 (configuration not stated),0,-,0,-,0
CC(=O)C1=C(C)NC(SCC(=O)Nc2nc3ccccc3s2)=C(C#N)C1c1ccc(Cl)cc1 (configuration not stated),0,12,0,0,0
Cc1ccc(Cl)cc1NC(=O)c1ccccc1OCC(=O)Nc1ccc(Cl)cc1,0,30,0,0,0
O=C(CSc1nnc(-c2cnccn2)n1-c1ccccc1)Nc1ccc2cn[nH]c2c1,0,-,0,-,0
O=C(Cc1ccccc1)Nc1nc(-c2cccs2)cs1,0,0,0,0,0
Cc1ccc(-n2nnnc2SCC(=O)Nc2nc(-c3ccc(F)cc3)cs2)cc1C,0,30,0,0,0
O=C(O)C(Cc1ccccc1)N1C(=O)/C(=C/c2ccccc2)SC1=S (configuration not stated),0,11.5,0,0,0
Cc1ccc(CN2CCC=CS2(=O)=O)cc1,0,-,0,-,0
O=C(O)CN1C(=O)/C(=C/C=C/c2ccccc2)SC1=S,0,20.6,0,0,0
COCCCNC(=O)C[C@H]1C[C@@]2(C(=O)OC)C(=C[C@H](C(C)(C)C)O[C@@H]2C)N(Cc2cccc3ccccc23)C1=O,0,-,0,-,0
COc1ccc(-c2csc(/C(C#N)=C\c3ccc(OC)c([N+](=O)[O-])c3)n2)cc1,0,33,0,0,0
Nc1cccc(-c2nc3cc(S(=O)(=O)c4ccc5oc(-c6cccc(N)c6)nc5c4)ccc3o2)c1,0,23.6,0,0,0
Oc1ccc2[nH]cc(CCc3ccccc3)c2c1-c1ccccc1,0,-,0,-,0
O=C(Nc1ccc(S(=O)(=O)N2CCc3ccccc3C2)cc1)C1CCCO1 (configuration not stated),0,0,0,0,0
O=C(c1cccs1)C1CCN(c2ncnc3sccc23)CC1,0,-,0,-,0
O=C(Nc1ccccc1)Nc1ccc2ccccc2c1,0,26,0,0,0
CCOc1ccc(NC(=S)NNC(=S)Nc2cccc(C(F)(F)F)c2)cc1,0,20.1,0,0,0
Cc1ccc(C)c(NC(=O)CN2C(=O)COc3ccc(S(=O)(=O)N4CCCC4)cc32)c1,0,10,0,0,0
Nn1c(SCC(=O)NC2CCCCC2)nnc1-c1cc(-c2ccc(F)cc2)n[nH]1,0,-,0,-,0
CC(=O)c1cccc(NC(=O)C(=O)Nc2cccc3ccccc23)c1,0,62,0,0,0
Cc1[nH]c2ccccc2c1CC(=O)Nc1ccc(Nc2cccnc2)c(-c2cc(F)cc(F)c2)c1,0,-,0,-,0
CC(/C=C1\SC(=S)N(CCC(=O)Nc2ccccc2O)C1=O)=C\c1ccccc1,0,19.9,0,0,0
